# High-throughput results (PubChem BioAssay)
# Compounds with a hit are over-represented: about 32% of the library has one in this group of screens.
# CYP2C19 activ – cytochrome P450 2C19 (human) activation; P33261; recombinant CYP2C19, luciferin-H EGE luminescence; stronger effect = higher value; 0 = fully inhibited enzyme, 1 = untreated enzyme; activation factor at 5 µM; 96,000 tested, under 10 active; AID 1025;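 active means activation factor of at least 2 at 5 µM in the primary screen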;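 further: 0 = wells with 2.5 mM tranylcypromine and 1 = vehicle-only wells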
# CYP2C9 inhib – inhibitors of human CYP2C9; CYP2C9 Supersomes, luciferin-H conversion, luminescence; inhibition, % at 5 µM; 96,000 compounds, 20% hits; AID 777;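 active means blocking of liver enzyme CYP2C9 beyond about 50% at 5 µM, limit read from the data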
# Target sequence (P11712 whole entry, looked up): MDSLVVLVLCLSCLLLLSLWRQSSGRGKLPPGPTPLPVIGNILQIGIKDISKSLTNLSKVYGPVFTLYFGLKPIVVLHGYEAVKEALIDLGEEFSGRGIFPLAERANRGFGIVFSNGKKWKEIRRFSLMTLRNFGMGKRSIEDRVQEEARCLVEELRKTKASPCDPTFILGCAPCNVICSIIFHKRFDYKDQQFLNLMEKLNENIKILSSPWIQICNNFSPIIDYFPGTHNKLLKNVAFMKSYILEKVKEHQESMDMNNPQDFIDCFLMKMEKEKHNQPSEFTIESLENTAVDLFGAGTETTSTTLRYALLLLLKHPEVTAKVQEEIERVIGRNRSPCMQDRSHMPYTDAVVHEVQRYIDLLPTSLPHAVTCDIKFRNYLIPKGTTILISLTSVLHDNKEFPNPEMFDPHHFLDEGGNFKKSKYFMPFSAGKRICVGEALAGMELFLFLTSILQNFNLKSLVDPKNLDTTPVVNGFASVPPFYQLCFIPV
# CYP2C19 inh – human CYP2C19 inhibition | inhibition, % at 5 µM | P33261 | 96,000 compounds, 21% hits | CYP2C19 Supersomes, luciferin-H EGE luminescence, 30 min;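 active means CYP2C19 inhibition above a set limit at 5 µM in the primary screen, cut at about 50% in these data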;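 further: plate controls were negative control wells for no effect and 2.5 mM tranylcypromine positive control for full effect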
# CYP2C9 activ – activators of human CYP2C9; recombinant CYP2C9, luciferin-H conversion, luminescence; stronger effect = higher value; factor 1 = untreated enzyme, 0 = blocked; activation factor at 5 µM; 96,000 compounds, 1.4% hits; AID 1024; P11712;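 active means activation factor of 2 or more for CYP2C9 at a 5 µM dose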;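 further: 0 = sulfaphenazole-blocked wells and 1 = vehicle-only wells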
# PostGolgi yeast – growth inhibition of a yeast mutant, post-Golgi transport screen; post-Golgi transport phenotypic cell assay; inhibition, % at 10 µM; 98,000 compounds, 0.9% hits; AID 739;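 further: yeast cells grown in 1536-well plates; yeast grown about 18 h at 30C before absorbance read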
# PostGolgi ctrl – yeast control strain growth, post-Golgi counter-screen. efflux-deficient yeast background strain, growth absorbance A615, 16 h. inhibition, % at 10 µM. 98,000 compounds, 5% hits. AID 738
# Starred values were filed as active, the others as inactive; x = no result given. Unless noted, no stated cut-off is given here; in the data, active means inhibition above about 30%; inactive means the rest.
SMILES,CYP2C19 activ,CYP2C9 inhib,CYP2C19 inh,CYP2C9 activ,PostGolgi yeast,PostGolgi ctrl
O=C(CN1C(=O)CCSc2ccccc21)Nc1ccc2c(c1)OCO2,0.1,70.4*,90.0*,0.3,-2.1,-7.5
CCNc1nc(CN2CCOCC2)nc2sc3c(c12)CCC3,0.7,1.0,29.8,1,-3.8,-1.3
Nc1ccc(S(=O)(=O)N2CCCC2)cc1,1.1,-33.9,-8.6,1.3,3.9,18.6
COc1ccccc1CNC(=O)c1oc2ccc(S(=O)(=O)N3CCCC3)cc2c1C,0.5,72.8*,47.4,0.3,0.7,31.0*
O=C(NCc1ccccc1)C12CN(Cc3ccccc3)CC1C(c1cccc([N+](=O)[O-])c1)=NO2 (stereo unspecified),0.3,37.7,73.8*,0.6,-5.3,10.2
CCCC(O)(c1ccc(Cl)cc1)C(CN1CCOCC1)c1ccccc1 (stereo unspecified),0.7,7.4,26.8,0.9,1.2,50.3*
O=c1cc(Cn2ccnc2)c2cc3c(cc2o1)CCC3,0,47.9,100.4*,0.5,6.0,-0.5
COc1ccc(-n2c(SCC(=O)NC3CCCCC3)nc3ccsc3c2=O)cc1,1.1,-7.0,-9.4,1.1,10.3,3.5
O=C1c2ccccc2C(Nc2ccc(F)c(Cl)c2)N1Cc1ccco1 (stereo unspecified),0.3,40.0,65.8*,0.6,0.5,26.0
O=c1cc(CN2CCN(CCO)CC2)c2cc3c(cc2o1)CCC3,1,-13.1,0.9,1.1,1.0,-3.5
CCn1c(Cc2ccccc2)nnc1SCC(=O)Nc1ccc(S(N)(=O)=O)cc1,0.9,17.8,6.3,0.8,22.9,-1.8
COC(=O)c1ccc2c(=O)n(C3CCCCC3)c(SCC#N)nc2c1,1.1,-9.1,-5.8,1.1,4.0,7.0
CCOC(=O)c1csc(NC(=O)c2ccccc2)n1,0.3,42.6,74.3*,0.6,-3.8,14.9
CCCCn1c(SCC(=O)Nc2ccccc2C(F)(F)F)nc2ccsc2c1=O,0.9,12.7,6.9,0.9,1.0,11.4
Clc1ccc(OCc2nn3c(C4CCCCC4)nnc3s2)cc1,0.7,90.1*,27.8,0.1,11.6,42.4*
CC1=C(C)SC(=C(C#N)c2nnc(N3CCOCC3)n2-c2ccccc2)S1,1.2,-20.3,-17.1,1.2,x,x
Cc1ccc(NC(=O)COc2ccccc2CNC(C)(C)CC(C)(C)C)cc1,0.5,6.3,45.8,0.9,-4.2,25.7
COc1ccccc1NS(=O)(=O)c1ccc(C)c(C(N)=O)c1,0.1,-4.4,87.9*,1,-2.3,10.6
COc1cccc(-n2c(SCC(=O)O)nnc2-c2cccnc2)c1,1,7.4,2.7,0.9,12.1,-6.9
Cc1cc(C)n(C(C[N+](=O)[O-])c2ccc(Cl)cc2)n1 (stereo unspecified),0.2,58.5*,76.2*,0.4,-2.2,4.0
Cn1c(C(=O)N2CCN(Cc3ccccc3)CC2)cc2c(=O)n(C)c3ccccc3c21,0.8,12.9,17.7,0.9,-2.2,25.2
COc1cccc(-n2c(SCC(=O)Nc3cc(C)on3)nc3c([nH]c4ccccc43)c2=O)c1,1,54.3*,1.9,0.5,-2.9,5.4
COc1ccc(-c2nnc(SCc3nnc(-c4ccccc4)o3)n2C)cc1OC,0.9,19.7,13.6,0.8,-5.1,9.6
CCCCOC(=O)Nc1cc(Cl)ccc1C,0.9,-0.4,10.6,1,2.4,11.5
Cc1ccc(NC(=O)c2c(C)nn(-c3ccccc3)c2Cl)c(C)c1,0.7,24.5,26.8,0.8,1.0,5.0
SMILES,CYP2C19 activ,CYP2C9 inhib,CYP2C19 inh,CYP2C9 activ,PostGolgi yeast,PostGolgi ctrl
Cc1cccc(NC2(C(F)(F)F)N=C3SCCN3C2=O)n1 (stereo unspecified),1.1,9.5,-9.9,0.9,-4.5,9.4
CCOC(=O)c1cnc2ccc(OCC)cc2c1N1CCN(c2ccccc2OC)CC1,0.2,94.0*,76.8*,0.1,-0.5,59.4*
COC(=O)c1sccc1NC(=O)C1CC=CCC1C(=O)O (stereo unspecified),1,13.8,-0.8,0.9,5.8,4.1
COc1ccc(N2C(=O)C(Cl)=C(N(CCO)Cc3ccccc3)C2=O)cc1,0,97.5*,96.9*,0,-4.1,7.6
CC1CCCCN1c1nnc(NC(=O)Cn2c(=O)oc3ccccc32)s1 (stereo unspecified),1.1,56.7*,-6.6,0.4,-3.2,5.8
O=C(CSc1ncn[nH]1)Nc1ccccc1C(=O)O,1,0.7,-4.8,1,3.9,3.6
CC(C)(C)c1nnc2sc(SCC(=O)c3ccccc3)nn2c1=O,0.6,88.4*,36.5,0.1,-6.9,5.1
COC(=O)c1ccccc1NC(=O)CSc1nnc(Cc2ccc(Cl)cc2)o1,0.1,82.0*,90.6*,0.2,-17.3,25.7
COc1ccc(C)cc1S(=O)(=O)Nc1cccc(Cl)c1,0.6,47.5,38.7,0.5,-4.0,43.4*
CCCOc1ccc(Cc2nc(N)nc(N)n2)cc1,1.1,-38.9,-11.4,1.4,-2.4,-5.1
COc1cc(NC(=O)CN2C(=O)c3ccccc3S2(=O)=O)c(OC)cc1Cl,0.3,52.2*,67.1*,0.5,11.2,1.3
O=C(Nc1ccc(Cl)cc1-c1nc2ccccc2s1)c1ccco1,1.1,11.9,-14.7,0.9,1.1,20.0
CCCOc1ccc(C(=O)N2CCN(c3ccc(N)cc3Cl)CC2)cc1,0.2,80.4*,84.3*,0.2,-5.9,13.3
COc1ccc(S(=O)(=O)Nc2ccccc2C(=O)NC(C)(C)C)cc1OC,0.3,19.9,73.0*,0.8,2.7,4.2
COc1ccc(-n2c(SCC(=O)NCC3CCCO3)nc3ccccc32)cc1 (stereo unspecified),0.1,89.7*,92.9*,0.1,0.0,-5.1
CCN(CC)c1ccc(C(=O)OCC(=O)NCC2CCCO2)cc1 (stereo unspecified),0.6,25.5,41.2,0.7,7.5,8.8
CS(=O)(=O)N(CC(=O)N1CCCCC1)c1ccc(Cl)c(C(F)(F)F)c1,0.8,-1.1,16.1,1,-15.2,-6.9
CCOCCCNCC(=O)N1CCN(S(=O)(=O)c2ccc(C)cc2)CC1,1,-2.4,0.1,1,4.2,2.0
COc1ccc(-c2noc(CCC(=O)Nc3ccc(C)c(C)c3)n2)cc1,0.6,57.7*,38.6,0.4,-2.9,9.4
CCN(CC)S(=O)(=O)c1ccc(OC)c(NS(=O)(=O)c2ccc(F)cc2)c1,0.6,14.8,39.0,0.9,-1.1,5.8
Cc1cc(NC2CCCCC2)nc(-c2ccccc2O)n1,0.9,57.0*,7.0,0.4,4.6,17.6
COC(=O)c1cc(NC2c3ccccc3C(=O)N2Cc2ccco2)cc(C(=O)OC)c1 (stereo unspecified),0.2,31.0,77.0*,0.7,-0.2,1.2
Cc1c(/C=N/n2cnnc2)c2ccccc2n1C,0.2,20.3,76.6*,0.8,9.4,2.2
